We go through 17 compounds from PMC5540273 (PLoS ONE, 2017).

Some test systems named below: BLK; BMPR1A; BMPR1B; BMPR2; BMX; BRAF; BRSK1; BRSK2.
Holding throughout (details): concentration: 1 μM, replicates: in singlicate; n = 1
In the next assay the test system is T1, BIKE.
T1 construct: gene BMP2K

The test system of a further assay is T2, BRK.
T2 construct: gene PTK6
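Also: KINOMEscan kinase panel screen.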

Turning to `FC(F)(F)c1ccccc1-c1cc(-c2c[nH]nc2-c2ccccn2)ccn1` [GW679396], the “%Inh” value turned out to be 24% in the assay with BIKE; 1% in the assay with BLK; 13% in the assay on BMPR1A; 0% with BMPR1B; 7% with BMPR2; 0% with BMX. Also, the “%Inh” value came out at 0% with BRAF, 20% in the assay with BRK, 0% in the assay with BRSK1 and 0% in the assay with BRSK2.

`Cc1nccc(-c2c(-c3ccc(F)cc3)ncn2CCCN2CCOCC2)n1.Cl` [SB-282975]: the “%Inh” value in the assay with BIKE was found to be 15%; in the assay on BLK, 12%; with BMPR1A, 26%; in the assay on BMPR1B, 8%; in the assay with BMPR2, 41%; in the assay on BMX, 31%. Moreover, the “%Inh” value was found to be 10% in the assay with BRAF, 13% in the assay on BRK, 0% with BRSK1 and 17% in the assay on BRSK2.

For the compound `COc1ccc(-c2coc3ccc(-c4nnc(C)o4)cc23)cc1`, the “%Inh” value in the assay with BIKE was found to be 0%; in the assay on BLK it was 3%; in the assay with BMPR1A it was 18%; in the assay with BMPR1B, 0%; with BMPR2, 0%; with BMX it was 0%. Moreover, the “%Inh” value with BRAF came to 0%; with BRK it was 0%; in the assay with BRSK1 it was 0%; in the assay on BRSK2, 100%.

Take `CC[C@@H]1CO[C@H](C(=O)Nc2ccccc2)CN1c1cc(-c2ccc3c(N)n[nH]c3c2)nc(NC)n1` [GSK2376236]: the “%Inh” value in the assay with BIKE is 15%; in the assay with BLK, 0%; with BMPR1A, 0%; in the assay on BMPR1B, 0%; with BMPR2 it was 0%; with BMX, 41%. Also, the “%Inh” value is recorded as 0% with BRAF, 7% with BRK, 0% in the assay on BRSK1 and 1% with BRSK2.

Consider `Cc1ccc(NC(=O)c2ccc(Cl)cc2)cc1-c1ccc(C(=O)Nc2ccncc2)cc1` [GSK1398467], for which the “%Inh” value with BIKE was found to be 13%; with BLK, 1%; in the assay with BMPR1A, 0%; with BMPR1B it was 0%; in the assay with BMPR2 it was 0%; in the assay with BMX, 8%. The “%Inh” value in the assay with BRAF amounted to 0%; in the assay on BRK, 0%; with BRSK1 it was 0%; in the assay with BRSK2 it was 18%.

As to `CC(=O)c1cccc(NC(=O)NC2CCN(c3ccnc(Nc4ccc(F)cc4)n3)C2)c1` (centres unmarked) [GSK1379710], the “%Inh” value with BIKE was determined as 25%; in the assay on BLK, 0%; in the assay on BMPR1A, 0%; in the assay on BMPR1B it was 0%; in the assay with BMPR2, 10%; in the assay on BMX, 16%. In addition, the “%Inh” value in the assay with BRAF stood at 0%; with BRK it was 4%; in the assay with BRSK1 it was 6%; in the assay on BRSK2, 0%.

With `COc1ccc(CSc2nnc(-c3ccc4nccn4c3)o2)cc1C(F)(F)F`, the “%Inh” value in the assay with BIKE is 18%; with BLK it was 1%; with BMPR1A it was 0%; in the assay on BMPR1B, 21%; in the assay with BMPR2 it was 3%; in the assay with BMX, 0%. The “%Inh” value was determined as 9% in the assay on BRAF, 0% with BRK, 14% with BRSK1 and 3% with BRSK2.

In the case of `COc1cc2ncnc(Nc3cccc(Br)c3)c2cc1OC.Cl` [GI230329], the “%Inh” value amounted to 19% with BIKE; 79% with BLK; 0% in the assay on BMPR1A; 0% in the assay with BMPR1B; 0% in the assay with BMPR2; 10% in the assay on BMX. In addition, the “%Inh” value in the assay with BRAF turned out to be 0%; with BRK, 10%; in the assay with BRSK1, 20%; with BRSK2, 14%.

In the case of `Cc1ccccc1-c1cc(-c2c[nH]nc2-c2ccccn2)ccn1` [GW680061], the “%Inh” value in the assay on BIKE worked out at 2%; with BLK, 32%; with BMPR1A, 0%; in the assay with BMPR1B it was 0%; in the assay on BMPR2 it was 7%; in the assay on BMX it was 1%. Further, the “%Inh” value in the assay on BRAF is reported as 6%; in the assay with BRK, 18%; in the assay with BRSK1, 0%; in the assay with BRSK2, 0%.

For `CN1c2ccc(-c3ccc(C(N)=O)cc3)cc2-c2[nH]ncc2S1(=O)=O`, the “%Inh” value with BIKE turned out to be 9%; in the assay on BLK it was 6%; in the assay with BMPR1A it was 0%; with BMPR1B it was 0%; with BMPR2, 0%; with BMX it was 0%. Besides, the “%Inh” value in the assay with BRAF came out at 0%; with BRK it was 0%; with BRSK1, 0%; in the assay with BRSK2, 6%.

Take `COc1ccc(Nc2nccc(NCCNC(=O)Nc3cc(C)ccc3C)n2)cc1` [GSK1379899]: the “%Inh” value with BIKE is given as 28%; in the assay on BLK it was 36%; with BMPR1A, 0%; in the assay on BMPR1B, 0%; in the assay with BMPR2, 0%; in the assay on BMX, 0%. In addition, the “%Inh” value in the assay on BRAF is recorded as 4%; in the assay with BRK, 0%; in the assay on BRSK1, 4%; in the assay with BRSK2 it was 7%.

For the compound `CC(C)c1cc(-c2ccc3c(N)n[nH]c3c2)nc(N)n1` [GSK2250882], the “%Inh” value with BIKE amounted to 72%; with BLK, 5%; with BMPR1A, 0%; with BMPR1B, 0%; with BMPR2, 4%; with BMX, 18%. The “%Inh” value was determined as 0% with BRAF, 14% in the assay on BRK, 40% with BRSK1 and 22% in the assay on BRSK2.

On to `Cc1ccc(NC(=O)Nc2ccccc2F)cc1-c1ccc(C(=O)Nc2ccncc2)cc1` [GSK1398477], for which the “%Inh” value with BIKE was found to be 28%; in the assay on BLK it was 51%; in the assay with BMPR1A, 7%; in the assay with BMPR1B it was 0%; in the assay on BMPR2 it was 0%; with BMX, 29%. In addition, the “%Inh” value in the assay with BRAF is recorded as 20%; in the assay with BRK, 34%; with BRSK1, 15%; in the assay with BRSK2, 13%.

`COC(=O)c1cccc(NC(=O)NC2CCN(c3ccnc(Nc4ccc(OC)cc4)n3)C2)c1` (centres unmarked) [GSK1379746]: the “%Inh” value in the assay with BIKE was 6%; with BLK, 0%; in the assay with BMPR1A it was 9%; with BMPR1B it was 0%; in the assay on BMPR2, 26%; in the assay on BMX, 3%. The “%Inh” value in the assay with BRAF came out at 7%; in the assay on BRK, 28%; in the assay on BRSK1, 0%; with BRSK2 it was 0%.

With `CCCCc1nn2ncccc2c1-c1ccnc(NC2CC2)n1` [GW684374], the “%Inh” value with BIKE amounted to 23%; in the assay with BLK, 0%; with BMPR1A, 0%; in the assay on BMPR1B, 0%; with BMPR2 it was 0%; in the assay on BMX, 4%. Also, the “%Inh” value in the assay on BRAF was found to be 7%; with BRK, 0%; in the assay with BRSK1, 0%; in the assay on BRSK2 it was 0%.

For `CNC(=O)c1ccc(C)c(-n2c(C)cc(OCc3ccc(F)cc3F)c(Br)c2=O)c1`, the “%Inh” value in the assay with BIKE was determined as 3%; with BLK, 0%; with BMPR1A it was 39%; in the assay on BMPR1B it was 0%; with BMPR2, 0%; in the assay on BMX, 0%. In addition, the “%Inh” value with BRAF, with BRK, in the assay on BRSK1 and in the assay on BRSK2 was 0% in each case.

With `CCn1c(-c2ccccc2)nc2cnccc21` [SB-733416], the “%Inh” value in the assay on BIKE is recorded as 28%; in the assay on BLK, 0%; with BMPR1A, 0%; in the assay on BMPR1B, 0%; with BMPR2 it was 10%; with BMX it was 0%. Moreover, the “%Inh” value with BRAF is recorded as 49%; in the assay on BRK, 27%; in the assay on BRSK1, 0%; in the assay with BRSK2 it was 1%.
